Bioassay records as filed in PubChem.
RE007 growth inh: qHTS Assay for Inhibitors of the HIV-1 protein Vpr. 0.21% of 360,000 active. S. pombe RE007 Vpr strain, BacTiter-Glo ATP luminescence, 24 h. AID 651644, 2012. Potency, µM (series often up to 92.2 µM), for inactives: top-dose activity change, negative = less growth, most hits filed as inhibitors; active means well fitted falling curve with a large enough effect; inconclusive means small, poorly fitted or top-dose-only effect; inactive means no such curve, though single readings can be large or run the other way; further: nearly all actives have a fitted effect of over 50% in size
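Fission yeast strain RE007, carrying one chromosomally integrated HIV-1 vpr copy, was seeded at OD 0.01 in PMG+AL medium with 23 nL pinned compound. After 24 h at 30 °C and 99% humidity, viability was read by BacTiter-Glo luminescence.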
Sm TGR inh: qHTS Assay for the Inhibitors of Schistosoma Mansoni Peroxiredoxins. Schistosoma mansoni thioredoxin glutathione reductase (TGR), Q962Y6. purified TGR, DTNB reduction, TNB absorbance 405 nm. Potency, µM (top dose mostly 114 µM), for the others: at the top dose activity change, negative = inhibition, most hits filed as inhibitors. 3% of 360,000 active. AID 485364, 2010; further: nearly all actives have a fitted effect of over 60% in size
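TGR 20 nM + NADPH 100 uM (dispensed conc.), cpd preinc 15 min RT; start with NADPH (500 uM addition) then DTNB (15 mM addition). Kinetic TNB absorbance, 405 nm filter. Four-parameter Hill fit across titration.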
AmpC detergent: qHTS Inhibitors of AmpC Beta-Lactamase (assay with detergent). AmpC hydrolysis of nitrocefin, absorbance 480 nm, 0.01% Triton. Potency, µM (series often up to 114 µM), inactives show top-dose activity change, negative = inhibition, most hits filed as inhibitors. 0.041% of 370,000 active. AID 485294, 2010;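 further: 0% = no-compound wells and -100% = no-enzyme wells; nearly all actives have a fitted effect of over 25% in size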
Target sequence (P00811 whole entry, looked up): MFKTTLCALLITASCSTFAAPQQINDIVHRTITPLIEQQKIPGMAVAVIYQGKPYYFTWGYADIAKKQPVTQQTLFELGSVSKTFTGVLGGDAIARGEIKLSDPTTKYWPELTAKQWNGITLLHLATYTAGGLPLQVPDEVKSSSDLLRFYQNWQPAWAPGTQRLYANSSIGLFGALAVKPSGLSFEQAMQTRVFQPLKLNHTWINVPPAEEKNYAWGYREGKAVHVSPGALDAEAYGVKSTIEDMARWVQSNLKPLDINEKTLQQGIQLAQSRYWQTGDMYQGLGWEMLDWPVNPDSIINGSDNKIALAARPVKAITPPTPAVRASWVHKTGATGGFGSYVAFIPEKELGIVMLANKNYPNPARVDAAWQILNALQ
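20 mM phosphate pH 7.0 + 0.01% (detergent screen) or 0.0001% Triton X-100; 5.3 nM AmpC reagent; cpd preinc 15 min RT; nitrocefin (800 uM stock) to start; A480 q20 s × 4 min; Activity was normalised to no-enzyme and no-compound control wells.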
AmpC no deterg: qHTS Inhibitors of AmpC Beta-Lactamase (assay without detergent). P00811. Potency, µM (titrated, usually from 57.1 µM), for the others: at the highest dose activity change, negative = inhibition, most hits filed as inhibitors. AmpC nitrocefin hydrolysis, absorbance 480 nm, 0.0001% Triton. 0.52% of 330,000 active;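 further: plate controls were no compound for no effect and no enzyme for full effect; nearly all actives have a fitted effect of over 20% in size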
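AmpC (5.3 nM in the dispensed reagent) in 20 mM phosphate pH 7.0 with 0.01% (detergent screen) or 0.0001% Triton X-100 was preincubated with compounds for 15 min at room temperature. Nitrocefin was then added from an 800 uM solution, and hydrolysis was followed at 480 nm.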
AMA1 RON2 block: qHTS for Inhibitors of AMA1-RON; Towards Development of Antimalarial Drug Lead: Primary Screen. AlphaScreen AMA1-biotinylated RON2 peptide binding. Potency, µM (series often up to 58.2 µM), for the others: at the top dose activity change, negative = inhibition, actives largely listed as inhibitors. 0.2% of 360,000 active. AID 720542, 2013;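 further: 0% = vehicle wells and -100% = peptide control; nearly all actives have a fitted effect of over 45% in size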
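AMA1 (3D7) with his tag at 25 nM final met compounds first, then biotinylated RON2 peptide at 25 nM; detection used donor plus acceptor beads, 10 µg/mL apiece, read by AlphaScreen after 30 min at room temperature.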
* hit, by the source's call; ? = inconclusive; · = no result given; [ ] = remark or other dose. A selection: hits, their analogues and other compounds. The true share with any hit is near 3.2%. Unless noted, the call rests on the fitted dose curve; in most records, active means well fitted curve in the direction sought with a large enough effect; inconclusive means small, poorly fitted or top-dose-only effect, or another doubt; inactive means no such curve, though single readings can be large; an effect the other way counts as inactive or inconclusive. Unless noted, on the % scale 0 is the no-effect control and ±100 the full control effect; potency means the concentration at half of the fitted maximal effect.

SMILES | RE007 growth inh | Sm TGR inh | AmpC detergent | AmpC no deterg | AMA1 RON2 block
Cc1ccc(NC(=O)Nc2nnc(N(C)C3CCCCC3)s2)c(Cl)c1 | · | -7.5% | -11.1% | · | ·
O=C(Cc1ccccc1)Nc1cccc(N2CCCC2)c1 | ? | 31.6µM* | 6.8% | -3.6% | -13.3%
CCC1CCCCN1CC(=O)c1c(C)[nH]c2cc(C)ccc12 (centres undefined) | -9.8% | 44.7µM* | -2.7% | -9.7% | -4.5%
CCc1ccc(NC(=O)CSc2nnc3[nH]c(=O)cc(-c4ccccc4)n23)cc1 | · | 3.1% | 0.6% | · | ·
CCOC(=O)c1c(NC(=O)CSc2cn(CCNC(=O)c3ccccc3OC)c3ccccc23)sc2c1CCC2 | · | 5.5% | 8.1% | · | ·
COc1ccc(OC)c(NC(=O)COCc2cc(-c3ccc(F)cc3)on2)c1 | · | 29.3% | 18.5% | · | ·
CCCCOc1ccc(CNC(=O)c2ccc(NC(=O)N3CCCCc4ccccc43)cc2)cc1 | · | ? | 2.7% | · | ·
Cc1cccc[n+]1CCCCCCCCCC[n+]1ccccc1C | -10.7% | -7.2%[57.1 µM] | -3.8% | 13.6% | -0.1%
Cn1cc(Br)c(C(=O)NNC(=O)c2cccc(Br)c2)n1 | -3.7% | 35.5µM* | -14.0% | -15.7% | 48.9%
O=C(c1ccc(F)cc1)n1nc(-c2cccnc2)nc1NCc1ccc(F)cc1 | · | 9.4% | 12.3% | · | ·
CCc1cccc(NC(=O)CSc2nc3ccsc3c(=O)n2CC)c1 | · | -0.6% | -8.9% | · | ·
CN(C[C@H](Cc1ccccc1)N(C[C@H](c1ccccc1)N(CCc1ccccc1)N=O)N=O)N=O | 10.1% | 12.6µM* | -4.4% | -17.4% | -10.2%
O=C(CN1CCCCC1)Nc1cccc(-n2cnnn2)c1 | -8.3% | 2.9% | 0.9% | 0.141µM* | -0.9%
CCC1Sc2ccc(S(=O)(=O)CCC(=O)NCc3ccc(C)o3)cc2NC1=O (centres undefined) | -6.6% | 28.2µM* | 2.6% | -15.8% | 35.3%
C/C=C/C=C/C(=O)N1CC2(CC(c3cccc(NC(=O)/C=C/C)c3)=NO2)C[C@@H]1C(N)=O (some centres undefined) | 8.9% | ? | -2.0% | 25.3% | -8.8%
COC(=O)c1nnn(CC(=O)Nc2cc(F)ccc2F)c1C(=O)OC | · | 3.5% | 17.2% | · | ·
O=C(Cn1nc(Cl)nc1Cl)c1cc2ccccc2oc1=O | -27.5% | 14.1µM* | ? | -13.7% | -3.0%
C/C=C\C=C\C(=O)Nc1cccc(C2=NOC3(C2)C[C@@H](C(N)=O)N(C(=O)C(c2ccccc2)c2ccccc2)C3)c1 (some centres undefined) | -5.0% | 1.78µM* | 0.3% | 100.8% | -1.9%
CCOC(=O)N1CCc2c(sc(NCc3cc(OC)ccc3OC)c2C(=O)Nc2cc(OC)ccc2OC)C1 | · | -35.7% | -7.1% | · | ·
Cc1ccc2c(C(=O)CN3CCCCC3CCO)c(C)[nH]c2c1 (centres undefined) | -1.6% | ? | -0.1% | 1.1% | 2.2%
Cc1ccc(CNC(=O)CCS(=O)(=O)c2ccc(Br)s2)o1 | -29.6% | 10µM* | -4.1% | -17.1% | -5.4%
Fc1ccc(-c2noc3ncnc(Nc4ccc(F)cc4F)c23)cc1 | · | 7.0% | 2.7% | · | ·
CCC(=O)Nc1cccc(C2=NOC3(C2)C[C@@H](C(N)=O)N(C(=O)C(c2ccccc2)c2ccccc2)C3)c1 (some centres undefined) | 4.6% | -2.5% | -1.0% | 147.2% | -10.2%
C=C(C)C(=O)Nc1cccc(C2=NOC3(C2)C[C@@H](C(N)=O)N(C(=O)/C=C/C=C/C)C3)c1 (some centres undefined) | 3.7% | 8.91µM* | 3.5% | -1.9% | -5.6%
Cc1cccc(N2CCN(C(=O)Cn3cccc3)CC2)c1C | -6.6% | 50.1µM* | -17.1% | -6.6% | -1.3%
SMILES | RE007 growth inh | Sm TGR inh | AmpC detergent | AmpC no deterg | AMA1 RON2 block
CC(=O)c1cccc(NC(=O)CCS(=O)(=O)c2ccc(Br)s2)c1 | 25.4% | 39.8µM* | -12.5% | -34.5% | -2.3%
CN(C[C@H](c1ccccc1)N(C[C@H](Cc1ccccc1)N(CCc1ccccc1)N=O)N=O)N=O | -5.6% | ? | -0.7% | -22.8% | -2.4%
COC(=O)CN1CCN(C(c2ccccc2)c2ccccc2)CC1 | -11.2% | 44.7µM* | ? | 40.1% | -0.9%
C/C=C\C=C/C(=O)Nc1cccc(C2=NOC3(C2)C[C@H](C(N)=O)N(C(=O)CC)C3)c1 (some centres undefined) | -8.9% | 1.78µM* | 0.6% | 64.7% | -13.3%
CCOC(=O)C1CCCN(CCC(=O)Nc2ccc(OC)cc2OC)C1 (centres undefined) | · | -1.2% | 7.4% | · | ·
Cc1c(N=NC2=C(O)CCCC2=O)c(=O)n(-c2ccccc2)n1C | 4.2% | 17.8µM* | 3.5% | -16.2% | 15.4%
O=C1CCCC2=C1C(Cc1ccccc1)C1=C(CCCC1=O)O2 | 0.2% | 10µM* | ? | -0.2% | 0.7%
O=C(Cc1ccccc1)Nc1ccc(N2CCCC2)cc1 | -11.1% | ? | -13.6% | -4.5% | -13.9%
O=C(Cn1nc(Cl)nc1Cl)c1ccccc1 | -17.1% | 1.1% | -8.7% | -13.8% | 1.3%
O=C(COCc1cc(-c2ccc(F)cc2)on1)Nc1cccc(Cl)c1Cl | · | -2.6% | 16.1% | · | ·
O=C(Cn1cccc1)N1CCN(C(c2ccccc2)c2ccccc2)CC1 | -21.4% | 39.8µM* | -9.8% | 30.8% | -11.5%
O=C(Cn1nc(Cl)nc1Cl)c1ccc(F)cc1 | 10.0% | 9.0% | -9.1% | -5.5% | 3.5%
O=C(CSc1nnc(-c2cccnc2)o1)c1cc2ccccc2oc1=O | -4.0% | ? | -2.8% | -32.6% | 16.1%
C/C=C\C=C/C(=O)Nc1cccc(C2=NOC3(C2)C[C@@H](C(N)=O)N(C(=O)CCCCC)C3)c1 (some centres undefined) | -9.6% | 2.51µM* | -5.6% | 90.2% | 1.4%
COc1cc2c(cc1OC)C(c1ccc(Cl)cc1)N(c1cccc(C#N)c1)C(=O)C2 (centres undefined) | · | 5.0% | 14.7% | · | ·
CCCc1ncc(C[n+]2ccccc2C)c(N)n1 | -17.2% | 44.7µM* | -7.4% | -13.2% | -7.3%
N#CC1=C(N)OC2=C(C(=O)CCC2)C1CCc1ccccc1 (centres undefined) | 6.2% | -20.7% | 0.3% | -20.6% | 8.7%
O=C(CNC(=O)Cc1ccccc1)NCC(=O)N1CCN(C(c2ccccc2)c2ccccc2)CC1 | 24.6% | 0.0% | 0.2% | 201.5% | -3.7%
Cc1cccc(NC(=O)NCCOCCn2c(=O)oc3ccccc32)c1C | · | -2.8% | 13.7% | · | ·
